TGFb inhibitor – blocks TGF-b signaling. HepG2 CAGA-GFP TGF-b/SMAD3 reporter, GFP fluorescence, 18 h; TGF-beta stimulated, 500 pg/mL final. Potency, µM (series often up to 46.1 µM), most hits filed as inhibitors. 1.2% of 410,000 active. AID 588855; also: nearly all actives have a fitted effect of over 65% in size
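Read-out: total well GFP (ex488/em500-530) summed from mean per-cell fluorescence. Cells: HEPG2 CAGA-GFP, 1% FBS DMEM, 18 h at 37 degrees C with 500 pg/mL final TGF-beta. Unstimulated wells served as the full-inhibition control; stimulated DMSO wells = 0%.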
HepG2 tox – counter-screen for TGF-b inhibitors: cytotoxicity in HepG2 cells | HepG2 CAGA-GFP viability, ATP luminescence, 18 h | Potency, µM (top dose mostly 46.1 µM), actives largely listed as cytotoxic | 0.76% of 410,000 active
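CellTiter-Glo luminescence gave cytotoxicity after 18 hours at 37 degrees C. The cells were HepG2 CAGA-GFP in 1% FBS DMEM, stimulated with 500 pg/mL TGF-beta after compound addition. %Activity was normalised to no-cell wells (complete cell-killing) and DMSO (no toxicity), and curves were fitted and classified.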
IL-1B inflam inh – inhibitors of inflammasome signaling (IL-1 beta secretion). THP-1 LPS/ATP IL-1B secretion, AlphaLISA, 16 h; hits give low values. activity change, % at 57.5 µM. 4.7% of 360,000 active. AID 743279; in the data active = activity change below about -50%; inconclusive = mostly about -30% to -49%
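Secreted IL-1B measured by AlphaLISA bead assay after 16 h compound exposure of THP-1 cells; compounds (final up to 57.5 uM) added 1 h before LPS (250 ng/mL) and ATP (1.25 mM) stimulation; lower signal means less secretion.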
TDP1 inh – inhibitors of human tyrosyl-DNA phosphodiesterase TDP1; Potency, µM (top dose mostly 130 µM), actives largely listed as inhibitors; recombinant TDP1, AlphaScreen DNA substrate cleavage; 0.28% of 350,000 active; AID 485290; also: nearly all actives have a fitted effect of over 40% in size
Target sequence (Q9NUW8 whole entry, looked up): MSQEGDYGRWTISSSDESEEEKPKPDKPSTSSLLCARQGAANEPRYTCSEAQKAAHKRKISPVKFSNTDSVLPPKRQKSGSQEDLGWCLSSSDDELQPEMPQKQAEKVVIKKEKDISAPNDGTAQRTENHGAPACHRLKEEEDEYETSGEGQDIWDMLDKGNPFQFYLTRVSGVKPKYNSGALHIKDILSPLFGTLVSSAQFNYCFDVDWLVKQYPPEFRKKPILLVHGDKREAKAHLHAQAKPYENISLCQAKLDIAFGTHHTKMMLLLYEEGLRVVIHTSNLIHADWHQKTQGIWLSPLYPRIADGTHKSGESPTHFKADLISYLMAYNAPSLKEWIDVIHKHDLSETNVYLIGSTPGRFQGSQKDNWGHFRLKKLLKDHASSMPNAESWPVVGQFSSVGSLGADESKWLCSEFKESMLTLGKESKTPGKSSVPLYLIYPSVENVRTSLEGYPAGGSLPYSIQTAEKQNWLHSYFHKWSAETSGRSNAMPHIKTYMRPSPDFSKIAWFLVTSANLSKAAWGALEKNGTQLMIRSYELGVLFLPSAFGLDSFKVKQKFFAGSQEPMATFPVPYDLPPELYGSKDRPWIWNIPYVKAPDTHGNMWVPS
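Signal: AlphaScreen proximity between streptavidin donor and anti-FITC acceptor beads on intact substrate. Reaction: Tdp1 1 nM, substrate 15 nM final, 5 min RT after 15 min compound preincubation.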
TDP1 cell noCPT – qHTS for Inhibitors of human tyrosyl-DNA phosphodiesterase 1 (TDP1): qHTS in cells in absence of CPT. DT40 Tdp1-/- hTDP1 cells, no CPT, ATP luminescence, 48 h. Potency, µM (titrated, usually from 46.2 µM), most hits filed as inhibitors. 15% of 420,000 active. AID 686978, 2013; also: nearly all actives have a fitted effect of over 55% in size
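Chicken DT40 Tdp1-/- cells complemented with human TDP1, screened without camptothecin (DMSO vehicle only), 400 cells/well. Compounds pin-transferred, cells incubated at 37 °C for at least 48 hr. Growth read as ATP-dependent luminescence (CellTiter-Glo, 30 min at RT).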
TDP1 cell CPT – growth inhibition of DT40 Tdp1-/-;hTDP1 cells with camptothecin (screen for TDP1 inhibitors); chicken DT40 Tdp1-/-;hTDP1 cells + 20 nM CPT, ATP luminescence, 48 h; Potency, µM (series often up to 46.2 µM), usual class: inhibitors; 12% of 420,000 active; AID 686979; also: nearly all actives have a fitted effect of over 55% in size
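Chicken DT40 Tdp1-/- cells complemented with human TDP1, 400 cells/well, exposed to compounds plus 20 nM camptothecin for at least 48 h at 37 C; viability read as ATP content by CellTiter-Glo luminescence.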
A number is an active result; i = inactive; ? = inconclusive; nt = not tested or not shown; ! = not confirmed by another sample; [ ] = dose if it differs, or a comment. Sampled rows, rich in hits. Any-hit rate of the full collection: about 19%. Unless noted, calls follow the shape of the dose curve; as a rule, active = well fitted curve in the direction sought with a large enough effect; inconclusive = small, poorly fitted or top-dose-only effect, or another doubt; inactive = no such curve, though single readings can be large; an effect the other way counts as inactive or inconclusive.

SMILES	TGFb inhibitor	HepG2 tox	IL-1B inflam inh	TDP1 inh	TDP1 cell noCPT	TDP1 cell CPT
CC(=O)N1CCN(C(=S)c2cccc([N+](=O)[O-])c2)CC1	i	i	i	i	i	i
N/C(=N\OC(=O)c1ccc2c(c1)OCO2)c1ccncc1	i	i	-54	nt	i	i
O=C(NNC(=O)c1ccccc1O)c1ccc(Cl)c(S(=O)(=O)N2CCc3ccccc32)c1	i	i	i	i[0.505 µM]	21µM	21µM
COc1ccc(CCNC(=O)c2cc(COc3c(C)cccc3C)on2)c(OC)c1	i	i	i	i	i	23µM
COc1ccccc1OC(C)C(=O)NCC1(N2CCOCC2)CCCCC1 (centres undefined)	i	i	nt	i	18µM	23µM
CC(C)(C)S(=O)(=O)c1cnc(-c2ccc(Cl)cc2)nc1N	i	i	i	i	i	i
NCCC(=O)N1c2ccccc2Sc2ccc(Cl)cc21	?	i	?	i	?	?
COc1cccc(NC(=O)CSC2=Nc3ccccc3C3=NC(CCC(=O)NC4CCCCC4)C(=O)N23)c1 (centres undefined)	i	i	nt	i	?	?
COc1cccc(NC(=O)CN(C)C(=O)CCN2C(=O)C3CC=CCC3C2=O)c1 (centres undefined)	i	i	i	i	i	i
Oc1c(C(c2ccccc2)N2CCN(c3cccc(Cl)c3)CC2)sc2nc(-c3ccco3)nn12 (centres undefined)	?	i	nt	i	?	?
COc1ccc(CCNC(=O)c2cc(=O)c3cc(C)cc(C)c3o2)cc1OC	i	i	nt	i	23µM	21µM
Cc1ccccc1-c1cc(NCc2ccccc2)ncn1	nt	nt	nt	nt	21µM	15µM
C[C@H](CO)N1C[C@H](C)[C@H](CN(C)Cc2ccc(Oc3ccccc3)cc2)Oc2cc(Br)ccc2S1(=O)=O	?	i	i	nt	?	?
Cc1ccc(S(=O)(=O)N(C)C)cc1NC(=O)COC(=O)/C(=C/c1ccc(F)cc1)c1cccs1	?	i	i	i	26µM	13µM
C=CCn1c(SC(C)C#N)nc2ccccc2c1=O (centres undefined)	i	i	nt	i	?	i
COC(=O)N1CCC2(CCCN(c3cccc(-c4ccccc4)c3)C2)CC1	nt	nt	nt	nt	?	i
CCN(CC)CCn1nc2c3c(cccc3c1=O)-c1ccccc1-2	?	i	-99	i	0.016µM	0.52µM
COc1ccc2c(c1OC)C(=O)OC2c1ccc(O)cc1 (centres undefined)	i	i	nt	i	13µM	18µM
O=C(Nc1ccccc1Oc1ccccc1)C1=COCCO1	i	i	i	i	i	i
COc1ccccc1NS(=O)(=O)c1cccc(C(=O)N2CCN(C/C=C/c3ccccc3)CC2)c1	?	i	i	i	21µM	21µM
COCC(=O)Nc1cc(C(=O)N2CC3(C)CC2CC(C)(C)C3)c2c(c1)nc(-c1ccncc1)n2C (centres undefined)	nt	nt	nt	nt	i	i[9.04 µM]
Cc1ccccc1OCC(=O)N/N=C/c1ccc(Sc2nc3ccccc3s2)o1	i	i	i	i	16µM	?
CCCC/C=C/[C@H](c1ccccc1)[C@H](CO)Cc1ccc2ccccc2c1	i	i	nt	i	nt	nt
CC1=C(C(N)=O)C(c2ccc(C(C)C)cc2)n2nc(SCc3ccccc3)nc2N1 (centres undefined)	i	i	nt	i	i	i
COCCn1c(=O)[nH]c2cc(C(=O)N3CCN(c4cc(C)ccc4C)CC3)ccc2c1=O	i	i	i	i[0.0935 µM]	?	?
